Laboratory results: PubChem BioAssay

Assay: small-molecule microarray binders of probe aShh, primary screen, biochemical, biotinylated probe, 635/667 nm fluorescence (AID 1114);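 also: probe is biotin-labelled aShh protein from a stem cell growth factor screen; measures binding of labelled protein to compounds printed on the slide; score merges feature fluorescence at 667 nm with signal-to-noise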
Details: higher = more signal

Structure (SMILES)	composite z-score
CC[C@H]1C2=C3C(CC[C@H]4C(OCc5ccc(F)cc5C(F)(F)F)OC[C@](C)([C@@H]34)N(C(=O)OC(C)(C)C)C2)C(COC(C)=O)C1COC(C)=O (stereo partly drawn)	1.15
[N-]=[N+]=NCc1ccccc1[C@H]1OC(c2ccc(OCCCO)cc2)=N[C@@]1(CCS(=O)(=O)c1ccccc1)C(=O)NCCN1CCOCC1	-0.107
C=C(CCCC)/C(=C/C[C@@H](OC(C)=O)c1ccc(OCCO)cc1)c1cc(C(=O)OC)ccc1OC	-0.0769
O=C1C2C=CC(C(O)c3ccccn3)N(Nc3ccc([N+](=O)[O-])cc3)C2C(=O)N1c1ccccc1 (stereo not drawn)	0.184
CCN1C(=O)C2CC(=O)C3C(CN(S(=O)(=O)c4ccc(C)cc4)C3c3ccc(C)cc3)C2C1=O (stereo not drawn)	0.749
COC(=O)C1=CC(CCCO)=CC(c2ccc(CN3CCCC3)cc2)N(C)C=C1C(=O)OC (stereo not drawn)	0.582
CCOC(=O)C[C@H]1[C@H](OC(=O)c2cc3ccccc3oc2=O)[C@@H](NC(=O)c2ccc(-c3ccccc3)cc2)c2cc(OCCCO)ccc2N1C(=O)Cc1ccc(OC)cc1	-0.0035
C=CCNC(=O)[C@H]1[C@@H]2C(=O)O[C@@H](c3ccccc3)[C@@H](c3ccccc3)N2[C@@H](c2ccc(OCCO)cc2)[C@]12C(=O)N(C(=O)OCCOC)c1ccc(C#CCNC(N)=O)cc12	0.194
O=C1C[C@@](C(=O)NCC(F)(F)F)(c2ccc([N+](=O)[O-])cc2)[C@@H](c2ccc(CO)cc2I)N1CC12CC3CC(CC(C3)C1)C2	-0.314
COc1cc2c(cc1O)C(C)N(Cc1sc3ccccc3c1Cl)CC2 (stereo not drawn)	0.075
CCCCCCCCCCC(O)C1C=CC2C(=O)N(C)C(=O)C2N1Nc1ccccc1 (stereo not drawn)	-0.121
COC(=O)[C@@]1(Cc2ccccc2)[C@H]2c3cc(C(=O)N(C)C)n(Cc4ccc(Cl)c(C(F)(F)F)c4)c3C[C@H]2CN1C(=O)c1ccccc1	1.24
COC(=O)[C@@]1(Cc2ccc(F)cc2)[C@H]2c3cc(C(=O)N4CCCC4)n(CCc4c[nH]c5cc(F)ccc45)c3C[C@H]2CN1C(=O)c1ccccc1	0.472
C=CCNC(=O)[C@@H]1[C@H]2C(=O)O[C@H](c3ccccc3)[C@H](c3ccccc3)N2[C@H](c2ccc(OCCO)cc2)[C@@]12C(=O)Nc1ccc(C#CC3=CCCCC3)cc12	0.103
C=CCOC(=O)[C@H]1[C@@H]2C(=O)O[C@@H](c3ccccc3)[C@@H](c3ccccc3)N2[C@@H](c2ccc(OCCOC(=O)[C@H]3C[C@H]4C(=O)NCC(=O)N4[C@H]3c3ccc(O)cc3)cc2)[C@]12C(=O)Nc1ccccc12	-0.16
CO[C@H]1O[C@H](CO)[C@@H](OC(=O)Nc2cccc(F)c2)[C@H](OC(=O)c2cc3ccccc3[nH]2)[C@H]1OC(=O)c1cc2ccccc2[nH]1	-0.138
O=C1O[C@@H](c2ccccc2)[C@@H](c2ccccc2)N2[C@@H](c3ccccc3OCCO)[C@]3(C(=O)Nc4ccc(C#CC5(O)CCCCCC5)cc43)[C@@H](C(=O)N3CCCCCCC3)[C@H]12	3.04
CCCCCCc1nc(Cc2cc(OC)c(OC)c(OC)c2)c(C)c2c1[Si](C(C)C)(C(C)C)OC2	0.14
[N-]=[N+]=NCc1ccccc1[C@H]1OC(c2ccc(OCCCO)cc2)=N[C@@]1(CCS(=O)(=O)c1ccccc1)C(=O)O	-0.156
COc1ccc(NN2C(C(O)c3ccc(F)cc3)C=CC3C(=O)N(C4CCCCC4)C(=O)C32)cc1 (stereo not drawn)	0.108
CC1C2C(CCCO)=CC(C3C(=O)N(C)C(=O)C23)N1Cc1cccc(OC(F)(F)F)c1 (stereo not drawn)	0.522
CCOC(=O)C1=C[C@@H](C(C)(C)C)N(S(=O)(=O)c2ccc(C)cc2)[C@H]1c1ccc(OC)cc1	0.216
Cc1ccc(N2C(=O)c3ccccc3[C@@H](C(=O)NCCN3CCOCC3)[C@@H]2c2ccc(CO)cc2)nc1	-0.214
O=C(N1CCOCC1)[C@]1(CCS(=O)(=O)c2ccccc2)N=C(c2ccc(OCCCO)cc2)O[C@@H]1c1ccccc1	0.123
C=CCC(OC(C)=O)[C@@H]1[C@@H](N(Cc2ccc(-c3ccccc3)cc2)C(=O)Cc2ccc(OC)cc2)c2cc(OCCCO)ccc2N1C(=O)Cc1ccc(OC)cc1 (stereo partly drawn)	-0.229
C=C(COC)C(=O)CC[C@H](OC(C)=O)c1ccccc1OCCO	-0.223
COc1cc(CO)cc(I)c1O[C@H]1C=C(C(=O)NCCO)C[C@@H](N(CCN2CCOCC2)C(=O)C2CCCO2)[C@@H]1O (stereo partly drawn)	-0.0769
CC(C)(C)OC(=O)CC[C@@]1(C(N)=O)N=C(c2ccc(OCCCO)cc2)O[C@@H]1c1ccccc1CN=[N+]=[N-]	0.553
